# Results published in PubChem BioAssay.
# The source made the active and inactive calls. No stated cut-off is given here; in the data, active means inhibition above about 30%; inactive means the rest.
# Tested on: transactivating tegument protein VP16 (Human herpesvirus 1), Gal4-VP16 luciferase reporter
# Test: repression of VP16-driven luciferase reporter – cell-based, luminescence, high throughput, counter-screen for SRC3 inhibitor project (AID 588794)
# Details: mammalian cells, at 3.6 µM, stronger effect = higher value
row,SMILES,inhibition
1,COc1ccc(C(C(=O)NC2CCCCC2)N(C(=O)CCl)c2ccc(OC)cc2)cc1 (stereo not given),27.2% (inactive)
2,COc1cccc(/C=N/Nc2nc3ccccc3n3cnnc23)c1O,1.79% (inactive)
3,COc1ccc(CN(C)C(=O)c2cccc(NC(=O)CC3SC(N4CCCCC4)=NC3=O)c2)c(OC)c1 (stereo not given),30.3% (active)
4,COC(=O)c1cc(S(=O)(=O)NCCc2ccc(Cl)cc2)c[nH]1,18.4% (inactive)
5,CCOC(=O)c1c(Nc2ccccc2OCCOC)n[nH]c1C,-0.92% (inactive)
6,O=C(NCc1cccs1)C1CCCN(C(=O)Nc2ccccc2)C1 (stereo not given),31.9% (active)
7,CC(=O)c1c(C)[nH]c(C(=O)OCC(=O)Nc2c(C)cccc2C)c1C,13.5% (inactive)
8,CC1Cc2cc(-c3csc(NC(=O)Cc4ccccc4)n3)ccc2N1S(C)(=O)=O (stereo not given),24.3% (inactive)
9,O=C(Nc1ccc(N2CCN(c3ncccc3C(F)(F)F)CC2)nc1)c1cccs1,7.03% (inactive)
10,CCCCc1nc2ccccc2c(N)c1CCC (tested in a mixture with another compound),9.99% (inactive)
11,CCOC(=O)c1c(NC(=S)N2CCN(C)CC2)sc2c1CCN(C(=O)OCC)C2,40.1% (active)
12,COc1ccc(C(C(=O)NC2CCCCC2)N(C(=O)CCl)c2ccc(Cl)cc2)cc1 (stereo not given),24.8% (inactive)
13,CC1CN(Cc2ccccc2)c2nc3c(c(=O)n(CC(N)=O)c(=O)n3C)n2C1 (stereo not given),-4.77% (inactive)
14,C=CCn1c(NCCc2ccccc2)nc2c1c(=O)n(C)c(=O)n2C,28.1% (inactive)
15,Cc1ccccc1NC(=O)C(=Cc1ccc(C(=O)O)cc1)C(=O)Nc1ccccc1C,43.2% (active)
16,Cc1ccc(S(=O)(=O)Nc2ccc3c(c2)OCCO3)cc1C,-2.28% (inactive)
17,FC(F)(F)c1cccc(-c2nc3nc(Cl)c(Cl)nc3[nH]2)c1,31.5% (active)
18,Nc1nc(NCc2ccco2)nc(N2CCCCCC2)c1[N+](=O)[O-],18% (inactive)
19,CC(=O)Nc1ccc(S(=O)(=O)NCCSCc2ccccc2Cl)cc1,17.1% (inactive)
20,Cc1ccc(-n2c(Cl)c(Cl)nc(Cl)c2=O)cc1,17.9% (inactive)

row,SMILES,inhibition
1,CCC(C)(CC(=O)O)CC(=O)Nc1cc(C(F)(F)F)cc(C(F)(F)F)c1 (stereo not given),-3.88% (inactive)
2,CCN(CC)c1ccc(/C=N/NC(=O)c2cnccn2)c(O)c1,52.3% (active)
3,COc1cc(/C=C2/SC(=S)N(c3ccccc3)C2=O)ccc1Oc1nc(N2CCOCC2)nc(N2CCOCC2)n1,-7.44% (inactive)
4,O=C(CCc1ccccc1)N/N=C/c1cc(Br)ccc1O,17.2% (inactive)
5,COCC(C)NS(=O)(=O)c1ccc(C(=O)NC(Cc2ccccc2)c2ccccc2)cc1 (stereo not given),0.32% (inactive)
6,Nc1nc(CCl)nc(N(c2ccccc2)c2ccccc2)n1,15.9% (inactive)
7,COc1ccc(CN(Cc2cccn2C)S(=O)(=O)c2ccc(C)cc2)cc1,-4.15% (inactive)
8,CC(=O)N(Cc1ccc(F)cc1)C1=C(NCc2ccccc2)C(=O)c2ccccc2C1=O,31.9% (active)
9,COc1cccc(-c2c(C(=O)N/N=C/c3ccncc3)nnn2-c2nonc2N)c1,12.9% (inactive)
10,Cc1ccc(O)c(C(=O)c2cnc3c(c2)COc2ccccc2-3)c1,5.53% (inactive)
11,CC(=O)c1cc(CC=C(C)C)c(O)c(CC=C(C)C)c1O,-4.39% (inactive)
12,CCOC(=O)c1c(C)[nH]c(C(=O)N/N=C\c2ccccc2O)c1C,12.8% (inactive)
13,CC(C)(C)c1cc(C(=O)N/N=C/c2ccccc2O)n(-c2ccccc2)n1,40.6% (active)
14,O=C(N/N=C/c1ccccc1O)c1ccncc1,13.7% (inactive)
15,O=C(Nc1cccc(S(=O)(=O)N2CCCCC2)c1)c1ccc(S(=O)(=O)C(F)F)cc1,14.9% (inactive)
16,Cc1nc(SCC(=O)NNC(=O)c2ccc(F)cc2)c2ccccc2n1,-10.9% (inactive)
17,Cc1nc(Nc2nc(CSc3nc4ccccc4[nH]3)cc(=O)[nH]2)nc2ccccc12,3.35% (inactive)
18,CCOc1c(Br)cc(CNC2CCCCCCC2)cc1OC,-0.26% (inactive)
19,C=C[C@@H]1c2c(F)cccc2N(S(=O)(=O)c2ccc(C)cc2)[C@H](c2ccc(OC(C)=O)cc2)C1(C#N)C#N,3.61% (inactive)
20,COc1ccc(N2CCN(c3nc(NCCc4ccc(OC)c(OC)c4)nc(OC)n3)CC2)cc1,1.14% (inactive)
